Results on 3 compounds are retold here after PubChem BioAssay (EPA / NIEHS).

The nature of assay [1]: ATG_CRE_CIS: Attagene CIS-FACTORIAL HepG2 Assay for human cAMP Responsive Element (CRE) binding protein 3 (AID 2282926). The following applies: HepG2 CRE cis-reporter, Attagene multiplexed mRNA; actives raise or lower the signal. Put shortly:
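HepG2 cells transiently transfected with cis-element-driven multiple reporter transcription units; CRE reporter mRNA measured 24 h after dosing by RT-PCR, 6-FAM labelling, HpaI digestion and capillary electrophoresis. Bidirectional fit versus DMSO baseline.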

Assay [2] deals with CCAAT/enhancer-binding protein beta (Homo sapiens) (UniProt P17676). The experiment in a line: ATG_C_EBP_CIS: Attagene CIS-FACTORIAL HepG2 Assay for human CCAAT/Enhancer Binding Protein (C/EBP) beta (AID 2282927). Conditions: HepG2 Attagene cis-factorial transcription factor reporter; actives raise or lower the signal. The gist of the method: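 Changes in reporter mRNA, rather than exogenous chimeric receptor activity, reflect native C/EBP signalling in transfected HepG2 cells dosed for 24 h; transcripts are detected by RT-PCR and capillary electrophoresis.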

Assay [3] is described as follows: ATG_CMV_CIS: Attagene CIS-FACTORIAL HepG2 Assay for human CMV (Internal Marker) (AID 2282928).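 Note: endpoint acts as a background internal control marker rather than a target.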 Conditions: HepG2 CMV promoter reporter, transcription factor profiling; actives raise or lower the signal. The gist of the method: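 Cell system: HepG2, transiently transfected multiple reporter units under cis promoters. Exposure: 24 h. Detection: RT-PCR, FAM labeling, HpaI digestion, capillary electrophoresis. Analysis: bidirectional, DMSO baseline.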

A short description of assay [4]: ATG_AP_1_CIS: Attagene CIS-FACTORIAL HepG2 Assay for human Activator Protein 1 (AP-1) (AID 2282931). The following applies: HepG2 Attagene cis-factorial AP-1 reporter mRNA; actives raise or lower the signal. Put shortly:
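Multiplexed HepG2 reporter assay, 24 h dosing. mRNA induction detected by RT-PCR plus capillary electrophoresis. Activity fitted in both directions against DMSO.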

Assay [5] in a line: ATG_AP_2_CIS: Attagene CIS-FACTORIAL HepG2 Assay for human Activator Protein 2 (AP-2) (AID 2282932). The following applies: HepG2 AP-2 cis-reporter, Attagene transcription factor profiling; actives raise or lower the signal. Put shortly:
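Step one: transient transfection of HepG2 with reporter transcription units. Step two: 24 h chemical exposure. Step three: RNA extraction, RT-PCR, labelled fragment analysis by capillary electrophoresis; DMSO serves as baseline.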

The nature of assay [6]: ATG_BRE_CIS: Attagene CIS-FACTORIAL HepG2 Assay for human Bone Morphogenetic Protein (BMP) Response Element (BRE) (AID 2282933). Conditions: HepG2 BMP response element reporter, Attagene transcription factor profiling; actives raise or lower the signal. Put shortly: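 Endogenous transcription factor activity read in transiently transfected HepG2 cells after 24 h chemical exposure. Bidirectional curve fitting against DMSO; readout is reporter transcript level by RT-PCR with capillary electrophoresis of labelled products.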

For assay [7], the target named is Transcription factor E2F1 (Homo sapiens) (UniProt Q01094). The experiment in a line: ATG_E2F_CIS: Attagene CIS-FACTORIAL HepG2 Assay for human E2F Transcription Factor 1 (AID 2282935). Conditions: HepG2 Attagene cis-reporter, E2F reporter RNA transcripts; actives raise or lower the signal. Put shortly:
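Total RNA from 24 h-treated, reporter-transfected HepG2 cells undergoes DNase I treatment, oligo(dT) reverse transcription, PCR and 6-FAM primer extension before capillary electrophoresis.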

The nature of assay [8]: ATG_E_Box_CIS: Attagene CIS-FACTORIAL HepG2 Assay for human Enhancer Box (E-box) (AID 2282936). The following applies: HepG2 E-box cis-reporter transcription, actives raise or lower the signal. Put shortly: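 DMSO served as negative control and baseline for bidirectional fitting. Human hepatoma HepG2 cells, transiently transfected with cis-reporter constructs, were dosed 24 h; reporter mRNA read by RT-PCR and capillary electrophoresis.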

Assay [9] is described as follows: ATG_M_61_CIS: Attagene CIS-FACTORIAL HepG2 Assay for M61 Transcription Factor (Internal Marker) (AID 2282937). Conditions: HepG2 Attagene CIS-FACTORIAL M61 internal marker reporter; actives raise or lower the signal. Put shortly: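 Endogenous transcription factor activity in HepG2 is read through transiently transfected cis-element reporter units. After 24 h dosing, RNA undergoes reverse transcription, PCR and primer extension with 6-FAM before capillary electrophoresis; DMSO-referenced bidirectional fit.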

The nature of assay [10]: ATG_EGR_CIS: Attagene CIS-FACTORIAL HepG2 Assay for human Early Growth Response 1 (EGR1) (AID 2282938). Conditions: HepG2 Attagene CIS-FACTORIAL EGR reporter mRNA; actives raise or lower the signal. The gist of the method: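 Activity is taken as induction or loss of reporter mRNA versus DMSO, fitted bidirectionally. Transcripts from cis-regulated reporter units in transiently transfected HepG2 were measured after 24 h by RT-PCR with capillary electrophoresis.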

A short description of assay [11]: ATG_M_19_CIS: Attagene CIS-FACTORIAL HepG2 Assay for M19 Transcription Factor (Internal Marker) (AID 2282939). Conditions: HepG2 Attagene CIS-FACTORIAL M19 internal marker reporter; actives raise or lower the signal. The gist of the method:
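Internal marker readout, fitted in both directions against DMSO, from HepG2 cells carrying transfected cis-element reporter constructs; RT-PCR and capillary electrophoresis of reporter mRNA after 24 h exposure.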

A short description of assay [12]: ATG_GATA_CIS: Attagene CIS-FACTORIAL HepG2 Assay for human GATA Binding Protein (AID 2282944). Conditions: HepG2 GATA cis-element reporter, Attagene multiplex mRNA; actives raise or lower the signal. The gist of the method: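 Reporter transcripts from a GATA cis-regulated unit, among multiplexed reporters in transfected HepG2 cells, were measured by RT-PCR with capillary electrophoresis after 24 h dosing. Induction or loss scored relative to DMSO.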

A short description of assay [13]: ATG_GLI_CIS: Attagene CIS-FACTORIAL HepG2 Assay for human Zinc Finger Protein GLI1 (AID 2282945). The following applies: HepG2, Attagene cis-factorial reporter mRNA, GLI element; actives raise or lower the signal. Put shortly:
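Bidirectional curve fits relative to DMSO, using reporter mRNA levels from RT-PCR plus capillary electrophoresis. Cells were HepG2 transiently carrying cis-regulated reporter constructs, harvested 24 h after dosing.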

The nature of assay [14]: ATG_ISRE_CIS: Attagene CIS-FACTORIAL HepG2 Assay for human Interferon Regulatory Factor 1 (IRF1) binding to an Interferon-Stimulated Response Element (ISRE) (AID 2282948). The following applies: HepG2 ISRE cis-reporter (Attagene), mRNA transcription readout; actives raise or lower the signal. Put shortly:
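Quantitation relies on labelled RT-PCR fragments separated by capillary electrophoresis. Human HepG2 cells bearing cis-promoter reporter constructs were treated 24 h; DMSO served as baseline for bidirectional fitting.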

A short description of assay [15]: ATG_M_32_CIS: Attagene CIS-FACTORIAL HepG2 Assay for M32 Transcription Factor (Internal Marker) (AID 2282949).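 Note: background control marker of the multiplexed CIS panel rather than a real target.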 Conditions: HepG2 Attagene cis-factorial M32 reporter, mRNA; actives raise or lower the signal. The gist of the method: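 Following 24 h chemical exposure of HepG2 cells transiently expressing cis-promoter reporter constructs, reporter transcript levels were determined by RT-PCR with fluorescent labelling and capillary electrophoresis, then fitted bidirectionally against DMSO.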

Assay [16] is described as follows: ATG_MRE_CIS: Attagene CIS-FACTORIAL HepG2 Assay for human Metal Responsive Element (MRE) (AID 2282954). Conditions: HepG2 MRE cis-reporter transcription, Attagene multiplex; actives raise or lower the signal. Put shortly:
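After a 24 h chemical exposure, transiently transfected HepG2 cells yield RNA whose reporter sequences are amplified, FAM-labelled and sized by capillary electrophoresis. Curves are fitted bidirectionally relative to DMSO.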

The target in assay [17] is Paired box protein Pax-6 (Homo sapiens) (UniProt P26367). The experiment in a line: ATG_Pax6_CIS: Attagene CIS-FACTORIAL HepG2 Assay for human Paired Box 6 (PAX6) (AID 2282956). Conditions: HepG2 CIS-FACTORIAL PAX6 reporter transcription, RNA readout; actives raise or lower the signal. Put shortly:
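After twenty-four hours of chemical exposure, transfected HepG2 cells are harvested for RNA. Cis-promoter reporter transcripts are amplified, fluorescently labelled and sized by capillary electrophoresis, with gain and loss of signal scored against DMSO.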

Assay [18] can be described thus: ATG_PXRE_CIS: Attagene CIS-FACTORIAL HepG2 Assay for human Pregnane X Receptor Element (PXRE) (AID 2282957). The following applies: HepG2 Attagene CIS-FACTORIAL PXRE reporter, mRNA; actives raise or lower the signal. Put shortly:
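HepG2 cells transiently transfected with cis-element-driven multiplexed reporter units; after 24 h chemical exposure, reporter mRNA measured by RT-PCR, 6-FAM labelling, HpaI digestion and capillary electrophoresis. Bidirectional fitting relative to DMSO.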

Assay [19] deals with Transcription factor Sp1 (Homo sapiens) (UniProt P08047). The experiment in a line: ATG_Sp1_CIS: Attagene CIS-FACTORIAL HepG2 Assay for human Specificity Protein 1 (Sp1) (AID 2282961). The following applies: HepG2 Sp1 cis-reporter transcription, actives raise or lower the signal. The gist of the method:
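Cells: HepG2, transiently transfected with cis-regulated multiplexed reporters. Exposure: 24 h. Detection: reporter transcripts amplified, fluorescently labeled, restriction-digested and sized by capillary electrophoresis. Analysis: bidirectional fit relative to DMSO.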

Assay [20] addresses Signal transducer and activator of transcription 3 (Homo sapiens) (UniProt P40763). The assay is described as follows: ATG_STAT3_CIS: Attagene CIS-FACTORIAL HepG2 Assay for human Signal Transducer and Activator of Transcription 3 (STAT3) (AID 2282963). Conditions: HepG2, Attagene cis-factorial STAT3 reporter transcription; actives raise or lower the signal. Put shortly: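 After a 24 h compound incubation, total RNA from MRTU-transfected HepG2 cells was converted to cDNA and reporter sequences PCR-amplified, labelled and profiled by capillary electrophoresis. Gain and loss of signal were referenced to DMSO.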

The structures appear in SMILES notation. Activity calls are given as the source filed them. Rule for the calls: active = hit-call score of the fitted dose curve at least 0.9, where 1 is the maximum; inactive = score below 0.9.

CCAAT/enhancer-binding protein beta (Homo sapiens), sequence (P17676 whole entry, looked up): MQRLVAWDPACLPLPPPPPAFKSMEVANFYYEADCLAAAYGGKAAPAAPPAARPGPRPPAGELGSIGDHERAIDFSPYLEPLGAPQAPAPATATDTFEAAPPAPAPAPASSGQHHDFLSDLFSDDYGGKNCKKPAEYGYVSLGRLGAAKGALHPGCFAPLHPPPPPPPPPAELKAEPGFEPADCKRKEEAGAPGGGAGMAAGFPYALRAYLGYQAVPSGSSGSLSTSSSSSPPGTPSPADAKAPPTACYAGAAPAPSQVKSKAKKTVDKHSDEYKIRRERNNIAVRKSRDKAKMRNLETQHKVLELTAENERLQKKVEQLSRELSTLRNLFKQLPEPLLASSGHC
Paired box protein Pax-6 (Homo sapiens), sequence (P26367 whole entry, looked up): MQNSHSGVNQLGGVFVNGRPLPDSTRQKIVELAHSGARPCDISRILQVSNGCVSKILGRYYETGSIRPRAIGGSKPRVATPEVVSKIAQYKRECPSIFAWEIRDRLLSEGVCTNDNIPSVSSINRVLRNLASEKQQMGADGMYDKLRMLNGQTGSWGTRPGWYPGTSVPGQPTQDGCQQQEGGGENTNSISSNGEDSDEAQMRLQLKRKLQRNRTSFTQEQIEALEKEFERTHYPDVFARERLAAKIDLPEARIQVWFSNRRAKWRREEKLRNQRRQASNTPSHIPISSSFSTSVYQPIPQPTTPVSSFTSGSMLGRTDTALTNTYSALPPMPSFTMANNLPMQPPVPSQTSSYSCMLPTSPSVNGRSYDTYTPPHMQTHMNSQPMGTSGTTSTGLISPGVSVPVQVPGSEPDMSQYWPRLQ
Transcription factor Sp1 (Homo sapiens), sequence (P08047 whole entry, looked up): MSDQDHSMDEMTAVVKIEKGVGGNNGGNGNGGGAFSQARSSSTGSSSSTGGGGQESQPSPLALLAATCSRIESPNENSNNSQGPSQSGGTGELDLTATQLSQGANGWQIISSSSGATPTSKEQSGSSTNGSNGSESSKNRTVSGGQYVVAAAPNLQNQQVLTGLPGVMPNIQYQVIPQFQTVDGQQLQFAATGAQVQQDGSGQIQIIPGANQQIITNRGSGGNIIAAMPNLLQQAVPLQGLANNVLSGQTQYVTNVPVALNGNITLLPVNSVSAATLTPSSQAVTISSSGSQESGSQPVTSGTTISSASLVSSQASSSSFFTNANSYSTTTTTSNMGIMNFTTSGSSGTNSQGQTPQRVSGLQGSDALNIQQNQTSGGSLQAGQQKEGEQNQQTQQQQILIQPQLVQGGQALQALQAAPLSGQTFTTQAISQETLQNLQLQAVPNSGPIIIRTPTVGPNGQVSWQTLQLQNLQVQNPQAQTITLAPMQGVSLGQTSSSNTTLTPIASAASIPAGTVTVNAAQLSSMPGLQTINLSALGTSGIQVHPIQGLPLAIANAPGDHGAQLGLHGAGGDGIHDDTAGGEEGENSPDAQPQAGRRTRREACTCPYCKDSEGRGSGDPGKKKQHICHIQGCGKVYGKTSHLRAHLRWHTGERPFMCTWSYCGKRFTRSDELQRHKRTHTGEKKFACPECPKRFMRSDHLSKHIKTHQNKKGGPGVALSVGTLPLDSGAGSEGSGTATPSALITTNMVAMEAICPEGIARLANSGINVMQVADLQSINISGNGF
Transcription factor E2F1 (Homo sapiens), sequence (Q01094 whole entry, looked up): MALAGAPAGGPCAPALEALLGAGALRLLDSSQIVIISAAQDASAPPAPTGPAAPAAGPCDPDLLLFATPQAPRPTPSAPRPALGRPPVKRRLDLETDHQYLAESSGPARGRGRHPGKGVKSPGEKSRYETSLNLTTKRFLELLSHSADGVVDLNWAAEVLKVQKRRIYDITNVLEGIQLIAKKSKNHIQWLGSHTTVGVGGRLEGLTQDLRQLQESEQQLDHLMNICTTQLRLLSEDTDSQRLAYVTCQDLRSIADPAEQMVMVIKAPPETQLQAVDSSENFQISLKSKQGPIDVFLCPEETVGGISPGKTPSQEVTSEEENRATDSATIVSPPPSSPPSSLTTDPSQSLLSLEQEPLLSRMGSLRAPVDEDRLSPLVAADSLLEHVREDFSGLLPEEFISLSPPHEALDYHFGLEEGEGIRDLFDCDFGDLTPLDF
Signal transducer and activator of transcription 3 (Homo sapiens), sequence (P40763 whole entry, looked up): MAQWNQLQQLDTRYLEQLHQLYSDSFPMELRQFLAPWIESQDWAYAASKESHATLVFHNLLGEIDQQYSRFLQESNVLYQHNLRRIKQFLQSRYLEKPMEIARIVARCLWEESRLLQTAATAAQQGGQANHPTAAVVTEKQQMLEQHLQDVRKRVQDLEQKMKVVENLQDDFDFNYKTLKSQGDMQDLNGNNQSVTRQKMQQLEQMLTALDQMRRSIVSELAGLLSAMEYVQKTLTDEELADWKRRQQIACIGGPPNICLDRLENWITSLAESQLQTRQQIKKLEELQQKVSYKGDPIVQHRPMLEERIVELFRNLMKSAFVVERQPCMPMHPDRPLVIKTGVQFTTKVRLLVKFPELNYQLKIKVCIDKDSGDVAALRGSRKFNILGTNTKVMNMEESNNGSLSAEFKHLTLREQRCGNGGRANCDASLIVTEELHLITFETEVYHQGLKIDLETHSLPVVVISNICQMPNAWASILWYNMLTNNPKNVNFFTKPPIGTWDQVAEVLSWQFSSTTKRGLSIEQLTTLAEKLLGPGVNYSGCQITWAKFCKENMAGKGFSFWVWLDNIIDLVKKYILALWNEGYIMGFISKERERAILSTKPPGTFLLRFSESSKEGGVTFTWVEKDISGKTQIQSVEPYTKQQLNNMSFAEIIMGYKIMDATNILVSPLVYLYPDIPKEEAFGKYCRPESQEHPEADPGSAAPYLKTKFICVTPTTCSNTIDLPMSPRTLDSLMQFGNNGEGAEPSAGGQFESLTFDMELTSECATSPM

The term AC50 denotes the concentration giving half of the maximal activity seen. Turning to `CC/C=C\CCCCCO`, the result in assay [1], in [2], in assay [3], in assay [4], in [5] and in [6] was inactive. Besides, the outcome in assay [7], in assay [8], in [9], in assay [10], in assay [11] and in assay [12] was inactive. For the same compound, the result in assay [13], in assay [14], in assay [15], in [16], in assay [17] and in [19] was inactive. The result in [20] was inactive. Further, in assay [18], the AC50 is 78.4 µM (active).

On to `COC(OC)C(C)c1ccccc1` (stereo not given), for which the compound was called inactive in [1], in assay [2], in assay [3], in assay [4], in [5] and in assay [6]. Moreover, the compound was classed as inactive in assay [7], in [8], in assay [9], in assay [10], in assay [11] and in assay [12]. In addition, the outcome in assay [13], in assay [14], in assay [15], in assay [16], in assay [17] and in [19] was inactive. Also, the call in assay [20] was inactive. Also, in assay [18], the AC50 was 27.2 µM (active).

Regarding `CN(C)CCCN1c2ccccc2CCc2ccc(Cl)cc21`, the call in [1], in [2], in assay [3], in assay [4], in assay [6] and in [7] was inactive. The outcome in assay [8], in assay [9], in assay [10], in assay [11], in [12] and in assay [13] was inactive. Moreover, the compound was classed as inactive in [14], in assay [15], in [16], in [19] and in assay [20]. Besides, the AC50 in assay [5] is 7.1 µM (active); in [17], 11.1 µM (active); in assay [18], 5.14 µM (active).
